S-ASM inh – human S-ASM enzyme inhibition. AID 504937. placental ASM, HMU-PC fluorogenic substrate, 60 min. P17405. 340,000 compounds, 0.006% hits. Potency, µM (highest dose often 57.5 µM), inactives show at the highest dose activity change, negative = inhibition, hits mostly inhibitors; note: potency is the fitted concentration of half-maximal effect
Target sequence (P17405 47-631 limits assumed): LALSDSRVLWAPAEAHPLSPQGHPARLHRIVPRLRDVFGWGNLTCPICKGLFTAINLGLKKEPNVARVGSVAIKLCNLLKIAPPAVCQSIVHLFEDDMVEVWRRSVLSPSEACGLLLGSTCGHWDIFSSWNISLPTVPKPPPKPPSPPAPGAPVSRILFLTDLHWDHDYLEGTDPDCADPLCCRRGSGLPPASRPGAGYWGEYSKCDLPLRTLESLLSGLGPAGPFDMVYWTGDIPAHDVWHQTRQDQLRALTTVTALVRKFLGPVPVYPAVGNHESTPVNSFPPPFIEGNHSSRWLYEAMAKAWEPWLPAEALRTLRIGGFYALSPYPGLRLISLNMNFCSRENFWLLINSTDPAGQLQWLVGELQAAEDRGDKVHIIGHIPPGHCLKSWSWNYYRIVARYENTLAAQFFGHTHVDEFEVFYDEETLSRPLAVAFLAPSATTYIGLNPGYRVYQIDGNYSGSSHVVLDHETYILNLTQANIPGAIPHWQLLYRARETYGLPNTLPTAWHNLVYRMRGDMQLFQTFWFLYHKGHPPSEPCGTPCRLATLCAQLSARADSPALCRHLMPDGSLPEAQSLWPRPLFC
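Fluorescence read-out (Ex 386 nm, Em 447 nm) after stopping the reaction at pH 10. Enzyme: ASM from human placenta; substrate HMU-PC0, 9 uM final; 60 min, 37 °C. Compound preincubation 10 min, ambient temperature.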
DT40 TDP1 CPT – DT40-hTDP1 cell growth loss with CPT. chicken DT40 Tdp1-/-;hTDP1 cells + 20 nM CPT, ATP luminescence, 48 h. Potency, µM (doses to about 46.2 µM), without a hit: at the top dose activity change, negative = growth inhibition, actives largely listed as inhibitors. 420,000 compounds, 12% hits. AID 686979; note: potency is the fitted concentration of half-maximal effect; % is set by controls: 0 for no effect and ±100 for the full control effect; nearly all actives have a fitted effect of over 55% in size
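Cell growth measured by CellTiter-Glo luminescence after a minimum 48 h, 37 C compound exposure with 20 nM CPT in Tdp1-knockout DT40 cells stably expressing hTDP1, seeded 400/well; qHTS titration format.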
HepG2 viability – counter-screen for TGF-b inhibitors: cytotoxicity in HepG2 cells; HepG2 CAGA-GFP viability, ATP luminescence, 18 h; Potency, µM (doses to about 46.1 µM), without a hit: at the top dose activity change, negative = cytotoxicity, most hits filed as cytotoxic; 410,000 compounds, 0.76% hits; AID 588856; note: potency is the fitted concentration of half-maximal effect
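HepG2 CAGA-GFP cells (1000/well, DMEM with 1% FBS) received compound, then TGF-beta at 500 pg/mL final, and were incubated 18 hours at 37 degrees C. Viability was read by CellTiter-Glo luminescence. Media-only wells were set as complete cell-killing and DMSO as no toxicity.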
TGFb inhibitor – blocks TGF-b signaling; HepG2 CAGA-GFP TGF-b/SMAD3 reporter, GFP fluorescence, 18 h; TGF-beta stimulated, 500 pg/mL final; Potency, µM (top dose mostly 46.1 µM), without a hit: top-dose activity, negative = inhibition, hits mostly inhibitors; 410,000 compounds, 1.2% hits; note: potency is the fitted concentration of half-maximal effect; % is set by controls: 0 for no effect and ±100 for the full control effect; nearly all actives have a fitted effect of over 65% in size
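Per well, imaged GFP fluorescence of HEPG2 CAGA-GFP cells gives the signal; cells get compound, then TGF-beta (500 pg/mL final), 18 h at 37 degrees C; %Activity versus -TGF-beta and +DMSO controls.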
IL1B secr inh – inflammasome signaling inhibition, IL-1 beta readout; THP-1 LPS/ATP IL-1B secretion, AlphaLISA, 16 h; active compounds read low; activity change, % at 57.5 µM; 360,000 compounds, 4.7% hits; in the data active = activity change below about -50%; inconclusive = mostly about -30% to -49%; note: % is set by controls: 0 for no effect and ±100 for the full control effect
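THP-1 cells pretreated 1 hr with compounds (up to 57.5 uM final), then stimulated with LPS (250 ng/mL final) plus ATP (1.25 mM final); secreted IL-1B measured by AlphaLISA after 16 hr, decreased signal indicating inhibition.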
DT40 TDP1 no CPT – qHTS for Inhibitors of human tyrosyl-DNA phosphodiesterase 1 (TDP1): qHTS in cells in absence of CPT | DT40 Tdp1-/- hTDP1 cells, no CPT, ATP luminescence, 48 h | 420,000 compounds, 15% hits | Potency, µM (titrated, usually from 46.2 µM), without a hit: top-dose activity change, negative = growth inhibition, usual class: inhibitors; note: potency is the fitted concentration of half-maximal effect; % is set by controls: 0 for no effect and ±100 for the full control effect; nearly all actives have a fitted effect of over 55% in size
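Chicken DT40 Tdp1-/- cells stably complemented with human TDP1 were seeded at 400 cells/well with DMSO in place of 20 nM camptothecin. After compound pinning, cells grew at least 48 hr at 37 °C; viability read by CellTiter-Glo luminescence.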
Starred values were filed as active, the others as inactive; ? = inconclusive; . = no result given. Only some compounds are listed: those with a hit (about 19% of all), similar ones and a draw of the others. Unless noted, calls come from the whole dose curve; as a rule, active = well fitted curve in the direction sought with a large enough effect; inconclusive = small, poorly fitted or top-dose-only effect, or another doubt; inactive = no such curve, though single readings can be large; an effect the other way counts as inactive or inconclusive.

SMILES	S-ASM inh	DT40 TDP1 CPT	HepG2 viability	TGFb inhibitor	IL1B secr inh	DT40 TDP1 no CPT
COc1ccc(C)cc1NC(=O)C(=O)NCc1ccncc1	0%	-11%	-6%	2%	-3	-13%
CC1C(=O)N(Cc2cn(CC3CCCCC3)nn2)CCS(=O)(=O)N1Cc1ccc(-c2ccc(F)nc2)cc1 (centres undefined)	.	?	-23%	-2%	2	-24%
CCN(CC)C(=O)C1CCCN(Cc2ccccc2)C1 (centres undefined)	3%	?	5%	4%	-13	-2%
CCOc1cccc(C(=O)N(Cc2ccc(F)cc2)Cc2ccco2)c1	.	23µM*	-23%	-3%	.	16µM*
CCOc1ccccc1N1CC(C(=O)Nc2ccc(S(=O)(=O)N3CCCCC3)cc2)CC1=O (centres undefined)	38%	13µM*	2%	6%	2	13µM*
C[C@H]1CN(C2CCCCC2)C(=O)[C@@H]1CC(=O)Nc1ccccc1	.	-5%	-16%	-16%	?	-29%
COc1ccc(C2NC(=O)NC(c3ccccc3)=C2c2nc3ccccc3s2)cc1 (centres undefined)	-4%	14µM*	-32%	-15%	?	?
CNC(=O)C1CCC(=O)N1Cc1ccccc1Cl (centres undefined)	-1%	-3%	-9%	29%	7	-2%
CCOc1ccc(N2CC(C(=O)NCc3nnnn3-c3ccc(C)c(C)c3)CC2=O)cc1 (centres undefined)	0%	-4%	0%	1%	?	17%
CCc1nnc(NC(=O)CCC(=O)N2CCN(Cc3ccc(Cl)cc3)CC2)s1	4%	18µM*	-35%	-11%	5	23µM*
COC(=O)c1sccc1S(=O)(=O)N1CCN(c2ccc(C)cc2C)CC1	.	?	-40%	-14%	.	23µM*
Cc1ccc(/C=N/NC(=O)c2cc3c(ccc4ccccc43)o2)cc1[N+](=O)[O-]	-2%	26µM*	3%	22%	-17	?
CCOC(=O)c1c(-c2ccco2)csc1NC(=O)CSc1nnc(N)s1	-4%	?	-20%	-11%	40	?
CC(=O)c1cccc(NC(=O)CC(c2ccc(C)cc2)N2Cc3ccccc3C2=O)c1 (centres undefined)	.	?	-16%	-10%	.	16µM*
CCNC(=S)NN=C1CCC(C(C)(C)C)CC1 (centres undefined)	4%	?	-8%	-26%	-19	18µM*
CC(NC(=O)c1ccc(CS(C)(=O)=O)cc1)C1CC2CCC1C2 (centres undefined)	0%	-6%	3%	14%	6	-14%
c1ccc(-c2ccc(C3=Nn4c(Cn5nnc6ccccc65)nnc4SC3)cc2)cc1	-15%	23µM*	-24%	?	-57*	?
CCN(CC)CC#CCOC(=O)C(O)(c1ccccc1)C1CCCCC1 (centres undefined)	-2%	21µM*	-36%	2%	-23	8.2µM*
CCOC(=O)C1=C(c2ccccc2)NC(N)=NC1c1ccc(OCc2ccc(Cl)cc2)c(OC)c1 (centres undefined)	-16%	23µM*	-122%	?	?	?
CCCc1cc(=O)[nH]c2nnc(SCC(=O)NCc3ccc4c(c3)OCO4)n12	2%	-8%	0%	0%	-5	17%
COC(=O)C1C(O)=C(C=Nc2ccc3ccccc3c2)C(=O)CC1(C)C (centres undefined)	17%	-5%	-1%	0%	16	-4%
O=C1c2ccccc2NC(c2cccc(F)c2)N1Cc1ccccc1 (centres undefined)	169%	-22%	-49%	-17%	?	-16%

High-throughput results deposited in PubChem by National Center for Advancing Translational Sciences (NCATS).
